Paper PMC4336329 (PLoS ONE, 2015)
Hit rate of the full screen: of about 310,000 compounds, about 14,000 (4.5%) showed an effect of 50% or more. Effects have a minus sign here. Many of the other results were omitted from the sample, so strong results are more common in it than they were.

The compounds below were run against human ether-à-go-go-related gene (hERG) potassium channel (human, UniProt Q12809) (assay: primary screen, population patch clamp on CHO cells stably expressing hERG; higher = less effect of the substance).
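Further: peak tail current of the secondary pulse compared with the same well before compound.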

Sequence of human ether-à-go-go-related gene (hERG) potassium channel (Q12809 whole entry, looked up): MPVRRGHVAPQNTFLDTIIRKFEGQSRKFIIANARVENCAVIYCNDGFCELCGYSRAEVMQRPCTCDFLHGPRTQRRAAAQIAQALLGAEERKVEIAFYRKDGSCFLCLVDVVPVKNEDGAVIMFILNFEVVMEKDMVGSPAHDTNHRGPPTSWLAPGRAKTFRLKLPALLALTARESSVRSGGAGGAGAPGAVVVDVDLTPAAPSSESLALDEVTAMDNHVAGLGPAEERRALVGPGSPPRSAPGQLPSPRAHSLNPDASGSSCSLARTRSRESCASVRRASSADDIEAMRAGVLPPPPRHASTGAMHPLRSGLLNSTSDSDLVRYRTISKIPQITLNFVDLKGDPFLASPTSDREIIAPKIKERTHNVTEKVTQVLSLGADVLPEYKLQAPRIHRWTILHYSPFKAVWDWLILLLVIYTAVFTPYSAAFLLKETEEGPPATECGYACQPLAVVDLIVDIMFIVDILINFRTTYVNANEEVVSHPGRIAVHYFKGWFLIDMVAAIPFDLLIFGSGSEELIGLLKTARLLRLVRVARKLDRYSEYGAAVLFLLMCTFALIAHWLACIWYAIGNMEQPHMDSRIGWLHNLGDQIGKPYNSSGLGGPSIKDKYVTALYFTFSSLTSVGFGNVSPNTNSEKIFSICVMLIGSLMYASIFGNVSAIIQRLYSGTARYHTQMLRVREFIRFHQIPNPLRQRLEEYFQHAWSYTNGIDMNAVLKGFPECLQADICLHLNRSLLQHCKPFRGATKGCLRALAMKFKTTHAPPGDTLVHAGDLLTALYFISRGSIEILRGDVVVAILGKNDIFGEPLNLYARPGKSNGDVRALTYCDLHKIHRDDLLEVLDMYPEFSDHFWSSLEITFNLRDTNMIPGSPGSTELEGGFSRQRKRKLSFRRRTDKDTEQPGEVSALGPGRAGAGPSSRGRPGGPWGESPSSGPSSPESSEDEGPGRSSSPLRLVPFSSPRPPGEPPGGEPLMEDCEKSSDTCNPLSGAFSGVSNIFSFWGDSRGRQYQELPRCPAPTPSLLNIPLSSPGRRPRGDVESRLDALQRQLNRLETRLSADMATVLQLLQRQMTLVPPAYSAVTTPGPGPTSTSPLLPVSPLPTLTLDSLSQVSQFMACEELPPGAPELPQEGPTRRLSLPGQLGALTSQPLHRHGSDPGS

SMILES	hERG current change (%, negative = inhibition) at 10uM
O=C(NCc1cccnc1)c1ccc(Br)s1	-16.9%
O=S(=O)(c1ccc(SCCO)nc1)N1CCOCC1	-2%
O=C(Nc1ccnn1C1CCN(Cc2ccccc2OC(F)F)CC1)c1cccnc1	-12.3%
CC[C@@H]1[C@H]2CCCC(=O)N3CC[C@@H](C[C@@H]1Nc1ccccc1)[C@@H]23	-3.88%
C=CCn1c(NCc2ccco2)nc2ccccc21	-8.07%
Br.CCCCCN1C2=NCCN2c2ccccc21	-71.4%
O=C(CCNC(=O)C1CCN(S(=O)(=O)c2ccccc2)CC1)Nc1cccc(C(F)(F)F)c1	-45.1%
N#Cc1ccc(OCC(O)CN2CCN(C(c3ccccc3)c3ccccc3)CC2)cc1 (stereo not shown)	-72.1%
COc1cc(C(=O)N2CCC(O)(c3ccccc3)CC2)cc(OC)c1OC	14.7%
COc1ccccc1C(=O)C1CCCN(C(=O)c2cc(C(C)C)no2)C1 (stereo not shown)	-5.26%
COc1ccc2c(c1OC)C(=O)N(c1ccc(O)cc1)C2	13.5%
O=C(O)c1cc(-c2ccc(Cl)cc2)n(-c2cccc(Cl)c2)n1	23.4%
COc1ccc(N2CCN(CCCNC(=O)c3cc4sccc4n3C)CC2)cc1	-70.7%
O=C(CSc1ncnc2c1nnn2Cc1ccccc1F)NCC1CCCO1 (stereo not shown)	-2.7%
CCCCOc1ccc(/C=C/C2=CC(C)(C)NC(=S)N2)cc1OCC	7.58%
COc1ccc(NC(=O)CN(C)C(=O)c2c(-c3c(F)cccc3Cl)noc2C)cc1	-16.2%
CN(Cc1cnccn1)Cc1c(C(=O)N2CCc3ccccc3C2)nc2ccc(Cl)cn12	-23.4%
O=C(CN1C(=O)c2ccccc2S1(=O)=O)N1CCN(Cc2ccc3c(c2)OCO3)CC1	-12.8%
COC(=O)c1ccc(OCC(O)CN(CC(C)C)CC(C)C)cc1 (stereo not shown)	-4.37%
O=C(COC(=O)/C=C/c1cccc(F)c1)Nc1ccc2[nH]c(=O)[nH]c2c1	9.96%
CCOC(=O)c1cccc(NC(=O)c2c(O)[nH]c(=O)[nH]c2=O)c1	-2.88%
COC(=O)CSc1nn(-c2ccc(F)cc2)c(=S)s1	-2.71%

SMILES	hERG current change (%, negative = inhibition) at 10uM
COc1ccc(NC(=O)c2cccc([N+](=O)[O-])c2)cc1	13%
CCCCCCCCCCOC(=O)Cn1c(COc2ccc(C)cc2)[n+](C)c2ccccc21.[Cl-]	-74.9%
Cn1c(CN2CCCC2)nc2cc(NC(=O)COc3ccccc3)ccc21	-34.1%
C=C(C)CCC(C)N1CCC(n2nccc2NC(=O)CCCc2ccccc2)CC1 (stereo not shown)	-74.2%
COc1ccc(S(=O)(=O)N2CCN(Cc3cc(OC)c(O)c(OC)c3)CC2)cc1.O=C(O)C(=O)O	4.57%
Cc1nc(Sc2nnnn2-c2ccccc2)c(C#N)c(C)c1C	-21.3%
CN1CCN(Cc2cn(C)c3ccccc23)CC1CCO (stereo not shown)	25.5%
Cc1c(C(=O)N/N=C/c2ccc(N(C)C)cc2)[nH]c2ccc(Cl)cc12	2.69%
Cc1ccccc1CNC(=O)CN(c1cccc([N+](=O)[O-])c1)S(C)(=O)=O	6.08%
CC1CCCN(CCCNC(=O)c2ccc(CS(=O)(=O)Cc3cccc(Cl)c3)o2)C1 (stereo not shown)	-40.7%
COc1cccc(C2=CC(=O)C[C@H](c3ccc(OC)c(OC)c3)C2)c1	-40%
O=C1NC(=O)C(=Cc2ccc3c(c2)OCO3)C(=O)N1	15.3%
Cc1nn(C)cc1CN(C)C(=O)c1ccc(OC2CCN(Cc3ccccn3)CC2)cc1	8.65%
C=CCOC(=O)C1=C[C@@H](c2csc3ccccc23)[C@H](CCCO)[C@@H](OCC)O1	-27.7%
CC12CCC(C(=O)N(c3cccc(Cl)c3)C1=O)C2(C)C (stereo not shown)	-4.23%
O=C(O)CC(CC(=O)Nc1ccccc1C(=O)O)c1ccccc1 (stereo not shown)	3.3%
CCN(CC)CCNC(=O)c1ccc(NC(=O)c2ccc(Cl)c(S(=O)(=O)N3CCCCCC3)c2)cc1.Cl	-24%
O=C(/C=C/c1ccccc1)Nc1cccnc1	-26%
CN1CCN(C(=O)C2CCCN(S(=O)(=O)c3ccc(F)cc3)C2)CC1 (stereo not shown)	19.9%
COc1ccc(C(C(=O)NC2CCCCC2)N(C(=O)c2ccco2)c2ccccc2C(C)=O)cc1OC (stereo not shown)	9.15%
CC(=O)Nc1cccc(/C(C)=N/NC(=O)c2cc(-c3ccncc3)nc3ccccc23)c1	-6.95%
COc1ccc(-n2nc(C(=O)NCC(=O)NCc3ccco3)c3ccccc3c2=O)c(OC)c1	11.3%

SMILES	hERG current change (%, negative = inhibition) at 10uM
CC(CNC(=O)C(C)C)NC(=O)C(C)C (stereo not shown)	7.92%
COc1ccc(C(=O)NC(=S)NNC(=O)c2ccccc2C)cc1	17.7%
CC(NC(=O)CSC1=NCCS1)c1ccccc1 (stereo not shown)	14.3%
COc1ccc(S(=O)(=O)NCC(c2ccco2)N2CCOCC2)cc1 (stereo not shown)	-19.1%
COc1cc(C(C(=O)Nc2c(C)cccc2C)N(C)C(=O)c2ccc(-n3cnnn3)cc2)ccc1O (stereo not shown)	-67.7%
CCN(C(=O)CN1CCOCC1)c1c(N)n(Cc2ccccc2)c(=O)[nH]c1=O	22.2%
O=S(=O)(c1ccc(O)cc1)c1ccc(O)cc1	16.9%
CCOc1ccc(-n2nnc3c(=O)n(CC(=O)N4CCCc5ccccc54)cnc32)cc1	-4.52%
O=C(CSc1nnc(-c2cccnc2)n1Cc1ccccc1)NCc1ccco1	-1.17%
CCN(CC)S(=O)(=O)c1cccc(C(=O)Nc2nncs2)c1	1.66%
O=C(Nc1ccn(Cc2c(F)c(F)cc(F)c2F)n1)c1ccc(COc2cc(Cl)ccc2Cl)o1	6.83%
Cc1ccc(C)c(NC(=S)NCc2ccccc2)c1	13.8%
O=C(c1ccc2n[nH]nc2c1)N1CCN(c2ccc(C(F)(F)F)cn2)CC1	-26.7%
COc1ccccc1-c1ccc(Nc2ccc(C(=O)N3CCOCC3)cc2)nn1	-20.1%
Cc1ccc(NC(=O)c2cc([N+](=O)[O-])ccc2NCc2cccnc2)cc1Cl	-41.7%
CCCNC(=O)c1onc(CSc2ccc(F)cc2)c1C(=O)NCC1CC1	-62.7%
CCCCC1=CC2=CC(=O)C(C)(OC(=O)CC)C(=O)C2=CN1CCc1ccc(Br)cc1 (stereo not shown)	-58.9%
O=C(N/N=C/c1ccc(O)cc1)c1cc(-c2ccccc2)nc2ccccc12	11.2%
O=C(Nc1ccnn1C1CCN(Cc2ccc(C#CCCO)cc2)CC1)c1cccc(F)c1	-77.3%
COc1ccc(/C=C(\NC(=O)c2ccccc2)C(=O)NCCN2CCOCC2)cc1	-34.3%
COc1ccc2nc(NC(=O)C34CC5CC(CC(NC(C)=O)(C5)C3)C4)sc2c1	-11.1%
Nc1nc(CSCCO)nc(Nc2ccc(F)cc2)n1	16.1%

SMILES	hERG current change (%, negative = inhibition) at 10uM
O=C(Nc1nc2ccc(SC(F)F)cc2s1)c1ccc(NS(=O)(=O)c2ccc(F)c(F)c2)cc1	-8.03%
Cc1ccccc1NC(=O)c1cnn(-c2ccccc2)c1NC(=O)c1ccco1	0.329%
CN=C1CN(O)C(c2ccccc2)=c2cc(Cl)ccc2=N1	18.6%
CN(C)C/C=C(\c1ccc(Br)cc1)c1cccnc1.Cl.O	-63.7%
CCCOC(=O)c1ccc(NC(=O)CC(C)(C)C)cc1	-11.1%
CN(C)CCCN(C(=O)COc1ccccc1)c1nc2c(F)cccc2s1.Cl	-81.2%
CN(C)CCCNc1nc(-c2ccc(Cl)cc2)nc2ccccc12	-35.5%
CCOc1ccc(NCc2nnc(SCC(=O)Nc3cc(C)on3)n2-c2ccc(OC)cc2)cc1	-4.02%
COCCNc1ccc(S(=O)(=O)N2CCCC2)cn1	13.2%
CCn1cc(CCC(=O)NCc2cccc(OC)c2OC)c2ccccc21	8.51%
O=C(NCCS(=O)(=O)N1CCc2ccccc2C1)c1ccccc1	-23%
Cc1ccc(NC(=S)N(CCCN2CCOCC2)Cc2ccccn2)cc1	-22.8%
Clc1ccc(CSc2nnc(-c3cccnc3)n2Cc2ccco2)c(Cl)c1	-68.7%
COc1ccc(CNCc2c(O)c(Cl)cc3c(C)c(C)c(=O)oc23)c(OC)c1.Cl	-3.6%
COc1ccc(CN2CCCC(C(=O)Nc3cccc(-n4cccn4)c3)C2)cc1 (stereo not shown)	-58.9%
Br.O=C(CN1CCSC1=NCc1ccccc1)c1ccc(Cl)cc1	-53.9%
c1ccc(-c2ccc(-c3[nH]ncc3CN3CCC(N4CCSCC4)CC3)cc2)cc1	-80.7%
O=C1c2ccccc2C(=O)N1CCCCN(C(=O)c1ccc([N+](=O)[O-])cc1)c1ccc(Cl)cc1	-3.93%
COc1ccc(NC(=O)CCN2CCN(S(=O)(=O)c3ccc(OC)cc3)CC2)cc1	-25%
